Screens (PubChem)
Most compounds without a hit are left out; they make up all but 2.7% or so of the library.
A549 viability: A549 cytotoxicity, counter-screen for Nrf2 inhibitors; actives 0.16% (n = 390,000); A549 ARE-Fluc cells, CellTiter-Fluor viability, 18-24 h; Potency, µM (titrated, usually from 46 µM), for inactives: at the highest dose activity change, negative = cytotoxicity, hits mostly inhibitors; AID 504648; further: potency means the concentration at half of the fitted maximal effect; on the % scale 0 is the no-effect control and ±100 the full control effect
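A549 ARE-Fluc cells in 5% FBS OPTI-MEM, 5000 cells/well, rested 2 h then exposed to compounds in concentration-response for 18-24 h at 37 °C. Viability by CellTiter-Fluor fluorescence (Ex 405/Em 525) after 30 min; luciferase luminescence (BugLite, 15 min, RT) read afterwards.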
ALOX12 inh: ALOX12 (human) lipoxygenase inhibition; P18054; purified 12hLO, xylenol orange hydroperoxide absorbance; Potency, µM (top dose mostly 108 µM), for inactives: top-dose activity change, negative = inhibition, usual class: inhibitors; actives 1.1% (n = 580,000); further: potency means the concentration at half of the fitted maximal effect; on the % scale 0 is the no-effect control and ±100 the full control effect
Target sequence (P18054 whole entry, looked up): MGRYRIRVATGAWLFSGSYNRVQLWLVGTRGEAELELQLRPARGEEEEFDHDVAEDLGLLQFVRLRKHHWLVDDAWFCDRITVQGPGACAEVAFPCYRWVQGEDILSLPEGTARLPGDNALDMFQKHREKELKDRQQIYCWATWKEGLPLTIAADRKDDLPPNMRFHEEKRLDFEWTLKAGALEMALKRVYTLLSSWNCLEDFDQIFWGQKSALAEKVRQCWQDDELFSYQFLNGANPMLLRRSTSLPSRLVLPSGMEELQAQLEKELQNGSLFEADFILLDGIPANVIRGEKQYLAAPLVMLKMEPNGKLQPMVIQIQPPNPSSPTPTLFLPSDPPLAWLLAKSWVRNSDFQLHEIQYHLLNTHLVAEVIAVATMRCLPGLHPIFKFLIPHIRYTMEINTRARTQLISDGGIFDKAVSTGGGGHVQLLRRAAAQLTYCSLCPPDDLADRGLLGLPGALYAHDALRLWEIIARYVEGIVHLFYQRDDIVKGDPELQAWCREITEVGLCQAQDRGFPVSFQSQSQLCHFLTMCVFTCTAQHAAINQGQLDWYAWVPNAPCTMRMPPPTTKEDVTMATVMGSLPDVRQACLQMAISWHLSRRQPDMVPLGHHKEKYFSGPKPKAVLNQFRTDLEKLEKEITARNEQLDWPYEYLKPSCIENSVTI
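Hydroperoxide product was detected by ferrous iron/xylenol orange as the 573 to 405 nm absorbance ratio. Arachidonic acid at 40 uM (final) was turned over for 30 min at room temperature by 150 nM human 12hLO, pH 7.0 Hepes buffer, after 15 min compound preincubation.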
Nrf2 block: blocks Nrf2 signaling; A549 ARE-Fluc reporter, luciferase luminescence, 18-24 h; Potency, µM (series often up to 46 µM), without a hit: top-dose activity change, negative = inhibition, actives largely listed as inhibitors; actives 2.1% (n = 360,000); AID 504444; further: potency means the concentration at half of the fitted maximal effect; on the % scale 0 is the no-effect control and ±100 the full control effect; nearly all actives have a fitted effect of over 60% in size
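A549 ARE_Fluc cells, 5000/well, 5% FBS OPTI-MEM; compounds in dose-response, 18-24 h at 37 °C/5% CO2; CellTiter-Fluor viability read (Ex 405/Em 525), then BugLite luciferase luminescence = Nrf2 activity.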
IDH1 R132H inh: inhibitors of human mutant IDH1 R132H; IDH1-R132H enzyme, NADPH consumption, diaphorase/resazurin fluorescence; AID 602179; Potency, µM (titrated, usually from 76.6 µM), for inactives: at the highest dose activity change, negative = inhibition, usual class: inhibitors; actives 0.093% (n = 390,000); further: potency means the concentration at half of the fitted maximal effect; on the % scale 0 is the no-effect control and ±100 the full control effect; nearly all actives have a fitted effect of over 65% in size
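IDH1-R132H (0.5 ug/mL) preincubated 30 min with compound, then NADPH (0.016 mM) and alpha-KG (2 mM) added; 80 min at RT, pH 7.5. Remaining NADPH coupled via diaphorase/resazurin to fluorescence (540/590 nm); concentration-response curves normalized to no-enzyme control.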
Nrf2 ARE act: activates Nrf2 signaling; AREc32 ARE-luciferase reporter (MCF7-derived line), luminescence, 24 h; Potency, µM (top dose mostly 46.1 µM), for the others: top-dose activation, most hits filed as activators; actives 0.31% (n = 410,000); AID 624171; further: potency means the concentration at half of the fitted maximal effect; % of control where 0% means no effect; nearly all actives have a fitted effect of over 65% in size
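Nrf2 activation is followed as ARE-luciferase induction in the AREc32 line after one day of compound treatment; luminescence is read with Steady-Glo.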
LDHA inh: LDHA (human) enzyme inhibition. purified LDHA, NADH/diaphorase-resazurin fluorescence; hits give low values. activity change, % (values are at about 110 or 230 µM). actives 0.15% (n = 480,000). AID 1347041; in the data active means activity change below about -30%; inconclusive means mostly about -25% to -30%;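 further: plate controls were DMSO wells for no effect and wells without enzyme for full effect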
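Human LDH5 (2 nM) was incubated with 0.06 mM NADH and 0.2 mM pyruvate for 5 min at room temperature in Tris pH 7.4. Remaining NADH was coupled through diaphorase/resazurin, and resorufin fluorescence was read at 0 and 20 min.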
Numbers without * were called inactive; [ ] = dose if it differs, or a comment. Unless noted, the call rests on the fitted dose curve; in most records, active means well fitted curve in the direction sought with a large enough effect; inconclusive means small, poorly fitted or top-dose-only effect, or another doubt; inactive means no such curve, though single readings can be large; an effect the other way counts as inactive or inconclusive.

Screening COCCNC(=S)NC(=O)c1ccc(C(C)(C)C)cc1 returned A549 viability -1.1%, ALOX12 inh 12.6µM*, Nrf2 block 2.3%, IDH1 R132H inh 9.6%, Nrf2 ARE act 6.1% and LDHA inh -11.1.
Cc1ccc(NS(=O)(=O)c2cccc(C(=O)NC3CCN(Cc4ccccc4)CC3)c2)cc1 was read as A549 viability -13.9%, ALOX12 inh 166.3%, Nrf2 block inconclusive, IDH1 R132H inh -7.8%, Nrf2 ARE act 2.4% and LDHA inh -4.5.
For CC(C)c1ccc(NC(=O)c2ccc(N(C)C)cc2)cc1 the results were ALOX12 inh 44.7µM* and LDHA inh 2.8.
For Cc1csc(NC(=O)c2ccc(Cn3nc(C)c(Br)c3C)o2)n1 the results were A549 viability -16.2%, ALOX12 inh -23.5%, Nrf2 block 18.4µM*, IDH1 R132H inh -5.3%, Nrf2 ARE act 0.8% and LDHA inh -3.3.
Screening CN(Cc1ccccc1)C(=O)c1ccc(NC(=O)Cc2cccc(NC(=O)C3CCCN(C(=O)CCc4ccccc4)C3)c2)cc1 (stereo not drawn) returned A549 viability -10.8%, ALOX12 inh -6.3%, Nrf2 block 20.6µM*, IDH1 R132H inh -15.6%, Nrf2 ARE act 5.0% and LDHA inh 0.0.
For CCn1c(-c2ccc(C)cc2)nn(CC(=O)NCCc2ccccc2)c1=S the results were A549 viability inconclusive, ALOX12 inh 0.7%, Nrf2 block 23.1µM*, IDH1 R132H inh 3.0%, Nrf2 ARE act -0.7% and LDHA inh -1.5.
COC(=O)C1CN(Cc2cn(Cc3ccc(C)cc3)nn2)CCS(=O)(=O)N1Cc1ccc(C)cc1 (stereo not drawn) was read as ALOX12 inh 15.8µM*.
O=C1C(N2CCOCC2)=C(n2nnc3ccccc32)C(=O)c2ccccc21 was read as A549 viability 23.1µM*, ALOX12 inh 0.0%, Nrf2 block 23.1µM*, IDH1 R132H inh 27.9%, Nrf2 ARE act -1.5% and LDHA inh 24.4.
`CSCC(=O)NCCc1ccccn1` gave ALOX12 inh 20.3% and LDHA inh -0.6.
Screening Cn1c(=O)n(C)c2cc([N+](=O)[O-])c(N3CCN(C(=O)c4ccccc4Cl)CC3)cc21 returned A549 viability -8.3%, ALOX12 inh 6.8%, Nrf2 block inconclusive, IDH1 R132H inh -2.4%, Nrf2 ARE act 3.6% and LDHA inh -0.2.
For COc1ccc(C(=O)C2CCCN(Cc3cnc(N4CCOCC4)s3)C2)cc1F (stereo not drawn) the results were A549 viability -0.2%, ALOX12 inh 0.0%, Nrf2 block inconclusive, IDH1 R132H inh 1.4%, Nrf2 ARE act 2.9% and LDHA inh -12.9.
Screening Cc1ccc(NC(=S)NC(C)CCc2ccccc2)cc1C (stereo not drawn) returned A549 viability 15.8%, ALOX12 inh inconclusive, Nrf2 block -13.8%, IDH1 R132H inh 5.1%, Nrf2 ARE act 2.6% and LDHA inh -6.9.
For O=C(NCC(c1cccnc1)N1CCOCC1)C(=O)Nc1ccc(F)cc1 (stereo not drawn) the results were A549 viability -6.1%, ALOX12 inh -18.1%, Nrf2 block 23.1µM*, IDH1 R132H inh 0.0%, Nrf2 ARE act 1.3% and LDHA inh -9.0.
For CC(NCc1ccc(C(C)(C)C)cc1)c1ccc(S(C)(=O)=O)cc1 (stereo not drawn) the results were ALOX12 inh inconclusive and LDHA inh -4.3.
Screening CCCCOC(=O)c1nc2ccccc2nc1Nc1cccc(OC)c1 returned ALOX12 inh 6.31µM* and LDHA inh 20.9.
N=c1ccn2c(n1)OC1C(O)C(CO)OC12 (stereo not drawn) was read as A549 viability -0.4%, ALOX12 inh 0.0%, Nrf2 block 0.184µM*, IDH1 R132H inh -2.6%, Nrf2 ARE act -0.4% and LDHA inh 0.4.
Screening Cc1cn([C@@H](CCCCN)C(=O)NCCCCCCCCCCC(=O)N2CCNCC2)nn1 returned A549 viability -1.4%, ALOX12 inh 31.6µM*, Nrf2 block 15.9%, IDH1 R132H inh -5.5%, Nrf2 ARE act 5.4% and LDHA inh -1.0.
`O=C1CN(c2nc(-c3cccnc3)nc3sc4c(c23)CCCC4)CCN1` gave A549 viability -0.9%, ALOX12 inh 10.4%, Nrf2 block 11.6µM*, IDH1 R132H inh -4.2%, Nrf2 ARE act 3.1% and LDHA inh -0.9.
For COc1ccc(CN[C@H](C)c2onc(C)c2C(=O)O)cc1 the results were ALOX12 inh 28.2µM*.
Screening CCCCCOc1ccc2oc(=O)c3c(c2c1)CCCN3C(=O)CN1CCCC(C(=O)OCC)C1 (stereo not drawn) returned A549 viability inconclusive, ALOX12 inh 9.7%, Nrf2 block inconclusive, IDH1 R132H inh 5.3%, Nrf2 ARE act 3.8% and LDHA inh 2.6.
Cc1cc(=O)n2c(n1)NC(Nc1ccc(F)cc1)=NC2c1ccco1 (stereo not drawn) was read as ALOX12 inh 26.2% and LDHA inh -10.7.
Screening COc1ccc(-c2noc([C@@H]3CCCN3C(=O)c3ccc(C#N)cc3)n2)cc1OC returned ALOX12 inh 25.1µM*.
`Cc1ccc(NC(=O)C2CCN(S(=O)(=O)c3ccc(F)cc3)CC2)cc1` gave A549 viability -1.3%, ALOX12 inh 0.0%, Nrf2 block -33.5%, IDH1 R132H inh -3.2%, Nrf2 ARE act 0.5% and LDHA inh -8.4.
COc1cccc(CN(C)C(=O)c2cccc(S(=O)(=O)N3CCN(Cc4ccccc4)CC3)c2)c1OC was read as A549 viability -16.7%, ALOX12 inh 11.5%, Nrf2 block 10.3µM*, IDH1 R132H inh 0.8%, Nrf2 ARE act 0.0% and LDHA inh -0.2.
Screening CSc1ccccc1NC(=O)COc1ccccc1C returned A549 viability 6.2%, ALOX12 inh -3.2%, Nrf2 block inconclusive, IDH1 R132H inh 3.6%, Nrf2 ARE act 9.2% and LDHA inh 1.7.
Screening C=C1CCC[C@]2(C)C[C@H]3OC(=O)C(CN4CC(C)OC(C)C4)[C@H]3C[C@@H]12 (stereo partly drawn) returned A549 viability -8.1%, ALOX12 inh 0.0%, Nrf2 block inconclusive, IDH1 R132H inh 4.5%, Nrf2 ARE act inconclusive and LDHA inh 2.6.
O=C(NC1(C(F)(F)F)N=C(c2ccccc2)N(CCc2ccccc2)C1=O)C1CC1 (stereo not drawn) was read as ALOX12 inh 25.3% and LDHA inh 1.6.
Cc1ccccc1CNC(=O)c1cc2c(C)nn(C)c2s1 was read as ALOX12 inh 45.0% and LDHA inh -15.8.
